Screening data deposited in PubChem by several laboratories.
cytoskel mod – alters cytoskeleton assembly in HUVEC cells | HUVEC TNFa F-actin phalloidin imaging, high content | inhibition, % at 2 µM | 91,000 tested, 0.18% active;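 active means inhibition above the batch mean plus 3 SD and confirmed as a hit by visual image inspection, cut at about 30% in these data, passing the limit was not always enough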
sEH inhibitor – soluble epoxide hydrolase (human) inhibition; recombinant human sEH enzymatic activity assay; inhibition, % at 2 µM; 91,000 tested, 0.34% active; in the data active means inhibition above about 80%
Target sequence (P34913 whole entry, looked up): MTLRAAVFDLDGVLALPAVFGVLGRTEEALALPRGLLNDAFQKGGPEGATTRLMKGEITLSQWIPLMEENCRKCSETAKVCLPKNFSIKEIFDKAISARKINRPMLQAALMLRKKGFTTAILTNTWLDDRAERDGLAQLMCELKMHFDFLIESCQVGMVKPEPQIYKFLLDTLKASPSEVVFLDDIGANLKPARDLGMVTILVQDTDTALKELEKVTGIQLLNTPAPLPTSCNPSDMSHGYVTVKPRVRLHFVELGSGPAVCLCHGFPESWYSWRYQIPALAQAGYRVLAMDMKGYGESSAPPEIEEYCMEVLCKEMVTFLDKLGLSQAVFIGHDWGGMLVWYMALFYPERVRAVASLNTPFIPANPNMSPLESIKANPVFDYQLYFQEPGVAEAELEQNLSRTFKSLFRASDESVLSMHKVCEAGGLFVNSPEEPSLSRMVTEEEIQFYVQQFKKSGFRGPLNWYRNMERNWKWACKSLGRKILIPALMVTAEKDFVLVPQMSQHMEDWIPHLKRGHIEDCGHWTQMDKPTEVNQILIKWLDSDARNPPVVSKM
sdo1 growth – compounds rescuing growth of sdo1-depleted yeast, bone marrow failure model; S. cerevisiae sdo1-depleted JHY4D growth rescue, OD600 30 h; hits give high values; pdr5 snq2 efflux-pump mutant strain; z-score at 10 µM; 140,000 tested, 0.21% active;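 active means z-score above 3 at both the 24 hr and the 30 hr optical density reads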
E-sel TNF inh – TNF alpha driven E-selectin expression inhibition; HUVEC TNFa-induced E-selectin immunofluorescence, high content; inhibition, % at 2 µM; 120,000 tested, 0.71% active;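 active means inhibition above the batch mean plus 3 SD, and confirmed as a hit on visual image review, cut at about 43% in these data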
Phagocytosis inh – inhibitors of macrophage phagocytosis; J774A.1 macrophage IgG-bead phagocytosis, imaging; inhibition, % at 5 µM; 110,000 tested, 0.07% active;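 active means inhibition above the mean of the plate negative controls plus 5 SD, cut at about 13% in these data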;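 further: phagocytic index as fraction of beads internalized from green versus red external bead signal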
sEH activator – soluble epoxide hydrolase (human) activation; purified human sEH enzymatic activity, activator screen; activation, % at 2 µM; 91,000 tested, 0.04% active; in the data active means activation above about 37%
SDO1 rescue DR – SDO1-depleted yeast growth rescue confirmation; shares compounds with sdo1 growth; S. cerevisiae JHY4D (SDO1-depleted) growth rescue, OD600, 30 h; hits give high values; efflux-deficient strain, SNQ2 and PDR5 mutated; OD recovery (no concentration beside the values); 440 tested, 44% active; AID 949;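 active means yeast growth recovered at 30 hours, either rising with dose fitted slope above 0.001 or with average optical density gain above 0.07, some results past the limit were not filed as active; inactive means growth falling with dose or no effect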
Of the large screens only hits and unclear results are named; the others gave an inactive call (follow-up assays come after a bar, where shown); [ ] = remark or other dose. Sampled rows, rich in hits. Any-hit rate of the full collection: about 0.96%.

O=C(CC12CC3CC(CC(C3)C1)C2)NCC(=O)N1CCCC1	sdo1 growth 3.97 (no result: E-sel TNF inh) | SDO1 rescue DR inactive
Cc1nc2ncnn2c(C)c1CCC(=O)N1CCOCC1	sdo1 growth 5.12 | SDO1 rescue DR 0.0979
CCCC(CCC)C(=O)Nc1c[nH]c(=O)[nH]c1=O	none
CCN(CC)C(=O)n1cnc(-c2ccccc2)c1-c1ccccc1	none (no result: cytoskel mod, sEH inhibitor, E-sel TNF inh, sEH activator)
COc1cccc(CNC(=O)Cn2cccc2)c1	none (no result: Phagocytosis inh)
CC(=O)N(C1=C(O)c2ccccc2C(=O)C1=O)C1CCCCC1	sdo1 growth 3.15[12.9 µM] (no result: cytoskel mod, Phagocytosis inh) | SDO1 rescue DR 0.0739
Cc1nc(C(C)NC(=O)CCc2nnc(CCCc3ccccc3)o2)c(C)s1 (stereo unspecified)	none (no result: cytoskel mod, sEH inhibitor, sdo1 growth, Phagocytosis inh, sEH activator)
O=C(Nc1ccccc1)N(O)c1ccc(Cl)cc1	sdo1 growth 3.32 | SDO1 rescue DR 0.081
O=C(Nc1ccc2c(c1)OCO2)C1CCCN(S(=O)(=O)Cc2ccccc2)C1 (stereo unspecified)	none | SDO1 rescue DR 0.0824
Cc1cc(NC(=O)CSc2nc3c(c(-c4cccnc4)c2C#N)CCC3)no1	none | SDO1 rescue DR inactive
Cc1nn(Cc2ccc(Br)cc2)c(C)c1NC(=O)c1nn(C)cc1Cl	sdo1 growth 15.4 | SDO1 rescue DR inactive
Cc1[nH]ccc(=O)c1Oc1ncc(C(F)(F)F)cc1Cl	none (no result: cytoskel mod, sEH inhibitor, sdo1 growth, Phagocytosis inh, sEH activator)
CN(C(=O)CSc1nc(N)c2c3c(sc2n1)CSC(C)(C)C3)c1ccccc1	none (no result: cytoskel mod, sEH inhibitor, sEH activator)
CCCc1nnc(SCC(=O)N2CCCC2)n1CC1CCCO1 (stereo unspecified)	sdo1 growth 3.2 | SDO1 rescue DR inactive
COc1cc(Cl)ccc1NC(=S)N(CCN1CCOCC1)C1CCN(C(C)=O)CC1	none (no result: cytoskel mod, sEH inhibitor, sdo1 growth, Phagocytosis inh, sEH activator)
CCOC(=O)C(NCc1ccco1)(NC(=O)c1ccccc1)C(F)(F)F (stereo unspecified)	none
CCCCCC(=O)NC(NC(=S)Nc1ccc(S(N)(=O)=O)cc1)C(Cl)(Cl)Cl (stereo unspecified)	none (no result: Phagocytosis inh)
CC(=O)N1CCC(=NNc2ccc(S(=O)(=O)N3CCOCC3)cc2[N+](=O)[O-])CC1	sdo1 growth 12 (no result: cytoskel mod, sEH inhibitor, E-sel TNF inh, sEH activator) | SDO1 rescue DR inactive
Cc1nc(C)c(CCNC(=O)c2ccccc2Br)s1	none (no result: cytoskel mod, sEH inhibitor, sEH activator)
O=C(CC12CC3CC(CC(C3)C1)C2)NCO	none
COC(=O)c1ccc(CNC(=O)COC(=O)C2CCC(C(C)(C)C)CC2)cc1 (stereo unspecified)	none (no result: cytoskel mod, sEH inhibitor, Phagocytosis inh, sEH activator)
CCOc1ccc(C(=O)NC(=S)Nc2ccccc2OC)cc1[N+](=O)[O-]	none (no result: cytoskel mod, sEH inhibitor, E-sel TNF inh, sEH activator) | SDO1 rescue DR 0.077
COc1ccc(C(CNC(=O)c2ccccc2C)N2CCCC2)cc1 (stereo unspecified)	none
O=C(CSc1nnc(CN2CCOCC2)n1-c1ccc(Cl)cc1)Nc1cc(Cl)ccc1O	none
COc1ccc(NC(=O)C2CCCCN2S(=O)(=O)c2ccc(F)cc2)cc1 (stereo unspecified)	none (no result: E-sel TNF inh) | SDO1 rescue DR inactive
O=c1c2cnn(-c3ccccc3)c2ncn1Cc1ccccc1	none (no result: Phagocytosis inh)
Cc1ccc(-c2noc(CCC(=O)NCCN3CCOCC3)n2)cc1	none (no result: E-sel TNF inh) | SDO1 rescue DR 0.074
COc1ccc(/C=N/NC(=S)NC2CCS(=O)(=O)C2)cc1 (stereo unspecified)	sdo1 growth 11 (no result: cytoskel mod, sEH inhibitor, sEH activator) | SDO1 rescue DR inactive
CCC(C)(C)n1nnnc1C(c1ccc(C)cc1)N1CCN(Cc2ccc3c(c2)OCO3)CC1 (stereo unspecified)	none (no result: Phagocytosis inh)
CCOC(=O)C1C(C(=O)NN)C1C(=O)Nc1ccccc1 (stereo unspecified)	none (no result: cytoskel mod, sEH inhibitor, sdo1 growth, Phagocytosis inh, sEH activator)
O=C1c2ccccc2NC(c2ccc(Cl)cc2Cl)N1O (stereo unspecified)	none (no result: Phagocytosis inh)
C=CCNC(=O)C1CCN(c2c([N+](=O)[O-])cc(C(F)(F)F)cc2[N+](=O)[O-])CC1	none
CC(=O)Nc1ccc(S(=O)(=O)NCC(=O)OCc2ccccc2)cc1	none (no result: cytoskel mod, sEH inhibitor, E-sel TNF inh, sEH activator)
c1ccc(Oc2cccc(NC3=NCCC3)c2)cc1	sdo1 growth 14.6 | SDO1 rescue DR inactive
CCOc1ccc(CCN2C(=O)C3C4C=CC(C4)C3C2=O)cc1OCC (stereo unspecified)	none (no result: E-sel TNF inh) | SDO1 rescue DR inactive
COc1ccc(OC)c(NC2c3ccccc3C(=O)N2c2cccnc2)c1 (stereo unspecified)	none (no result: E-sel TNF inh)
CCCCCCCC(=O)NC(Nc1ccc(S(N)(=O)=O)cc1)C(Cl)(Cl)Cl (stereo unspecified)	sdo1 growth 3.12 (no result: Phagocytosis inh) | SDO1 rescue DR 0.104
O=C(C[n+]1ccc(-c2nnc3n2CCC3)cc1)c1ccc(Cl)c(Cl)c1	none (no result: cytoskel mod, sEH inhibitor, E-sel TNF inh, sEH activator)
Cc1ccc(N2C(=O)C3C4C=CC(CNC(=S)Nc5cccc(Cl)c5)(O4)C3C2=O)cc1 (stereo unspecified)	none (no result: cytoskel mod, sEH inhibitor, Phagocytosis inh, sEH activator)
